According to article PMC5540273 (PLoS ONE, 2017):
Where “and” joins values, the source holds several entries; their conditions need not be identical. Identical values can stand only once. Like-named read-outs stand apart in the source and are kept apart here.

What was measured:
Conditions in all cases: n = 1
DAPK2 = test system: DAPK2
DAPK3 = test system: DAPK3
DCAMKL1 = test system: T1, DCAMKL1
T1 construct: gene DCLK1

DCAMKL2 = test system: T2, DCAMKL2
T2 construct: gene DCLK2

DCAMKL3 = test system: T3, DCAMKL3
T3 construct: gene DCLK3

DDR1 = test system: DDR1
DDR2 = test system: DDR2
DLK = test system: T4, DLK
T4 construct: gene MAP3K12

DMPK2 = test system: T5, DMPK2
T5 construct: gene CDC42BPG

DMPK = test system: DMPK
[1] = concentration: 1 μM, replicates: in singlicate
[2] = concentration: 1 μM,replicates: in singlicate, 1 µM
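Also: KINOMEscan kinase panel screen.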

Fc1cc(Cl)ccc1Nc1ccnc2cc(-c3ccc(CN4CCCCC4)o3)ccc12 [GW560116]
%Inh (DAPK2; [1]): 0%
%Inh (DAPK3; [1]): 25%
%Inh (DCAMKL1; [1]): 0%
%Inh (DCAMKL2; [1]): 14%
%Inh (DCAMKL3; [1]): 0%
%Inh (DDR1; [1]): 27%
%Inh (DDR2; [1]): 36%
%Inh (DLK; [1]): 36%
%Inh (DMPK2; [1]): 0%
%Inh (DMPK; [1]): 0%

COC(=O)c1c(-c2ccccc2)c2cc(C(=O)O)ccc2c(=O)n1Cc1ccccc1
%Inh (DAPK2; [1]): 0%
%Inh (DAPK3; [1]): 0%
%Inh (DCAMKL1; [1]): 5%
%Inh (DCAMKL2; [1]): 4%
%Inh (DCAMKL3; [1]): 26%
%Inh (DDR1; [1]): 92.6%
%Inh (DDR2; [1]): 63%
%Inh (DLK; [1]): 0%
%Inh (DMPK2; [1]): 0%
%Inh (DMPK; [1]): 12%

Cc1cc(-c2ccc3c(c2)CC[C@@H](N[C@@H](C)c2ccccc2)C3)cnc1N.Cl [GW412617]
%Inh (DAPK2; [1]): 0%
%Inh (DAPK3; [1]): 0%
%Inh (DCAMKL1; [1]): 0%
%Inh (DCAMKL2; [1]): 0%
%Inh (DCAMKL3; [1]): 0%
%Inh (DDR1; [1]): 14%
%Inh (DDR2; [1]): 25%
%Inh (DLK; [1]): 87%
%Inh (DMPK2; [1]): 4%
%Inh (DMPK; [1]): 6%

Cn1ccc2ncnc(Oc3ccc(NC(=O)Nc4ccccc4)cc3)c21
%Inh (DAPK2; [1]): 0%
%Inh (DAPK3; [1]): 0%
%Inh (DCAMKL1; [1]): 23%
%Inh (DCAMKL2; [1]): 0%
%Inh (DCAMKL3; [1]): 0%
%Inh (DDR1; [1]): 63%
%Inh (DDR2; [1]): 74%
%Inh (DLK; [1]): 0%
%Inh (DMPK2; [1]): 0%
%Inh (DMPK; [1]): 0%

COc1ccc(CNC(=O)NC2CCN(c3ccnc(Nc4cc(OC)c(OC)c(OC)c4)n3)C2)cc1 (stereo not drawn) [GSK1379748]
%Inh (DAPK2; [1]): 0%
%Inh (DAPK3; [1]): 10%
%Inh (DCAMKL1; [1]): 5%
%Inh (DCAMKL2; [1]): 0%
%Inh (DCAMKL3; [1]): 0%
%Inh (DDR1; [1]): 1%
%Inh (DDR2; [1]): 45%
%Inh (DLK; [1]): 100%
%Inh (DMPK2; [1]): 2%
%Inh (DMPK; [1]): 0%

COc1ccccc1CNC(=O)c1cc(C(=O)c2ccccc2C)c[nH]1 [GSK364507]
%Inh (DAPK2; [1]): 0%
%Inh (DAPK3; [1]): 17%
%Inh (DCAMKL1; [1]): 16%
%Inh (DCAMKL2; [1]): 16%
%Inh (DCAMKL3; [1]): 4%
%Inh (DDR1; [1]): 11%
%Inh (DDR2; [1]): 0%
%Inh (DLK; [1]): 15%
%Inh (DMPK2; [1]): 5%
%Inh (DMPK; [1]): 0%

Cc1ccc(NC(=O)Nc2cc(C(C)(C)C)nn2-c2ccccc2)cc1 [GSK1014915]
%Inh (DAPK2; [1]): 0%
%Inh (DAPK3; [1]): 18%
%Inh (DCAMKL1; [1]): 2%
%Inh (DCAMKL2; [1]): 25%
%Inh (DCAMKL3; [1]): 5%
%Inh (DDR1; [1]): 90.7%
%Inh (DDR2; [1]): 88%
%Inh (DLK; [1]): 18%
%Inh (DMPK2; [1]): 0%
%Inh (DMPK; [1]): 3%

COc1ccc(Nc2nccc(-c3cccc(NC(=O)c4cc5cc(F)ccc5[nH]4)c3)n2)cc1 [GSK1229782]
%Inh (DAPK2; [1]): 11%
%Inh (DAPK3; [1]): 6%
%Inh (DCAMKL1; [1]): 4%
%Inh (DCAMKL2; [1]): 0%
%Inh (DCAMKL3; [1]): 4%
%Inh (DDR1; [1]): 0%
%Inh (DDR2; [1]): 39%
%Inh (DLK; [1]): 37%
%Inh (DMPK2; [1]): 13%
%Inh (DMPK; [1]): 25%

Cc1ccc(NC(=O)Nc2cccc(C(F)(F)F)c2)cc1 [GSK955403]
%Inh (DAPK2; 1 µM): 3%
%Inh (DAPK3; 1 µM): 24%
%Inh (DCAMKL1; 1 µM): 0%
%Inh (DCAMKL2; 1 µM): 0%
%Inh (DCAMKL3; 1 µM): 13%
%Inh (DDR1; 1 µM): 43%
%Inh (DDR2; 1 µM): 65%
%Inh (DLK; 1 µM): 0%
%Inh (DMPK2; 1 µM): 0%
%Inh (DMPK; 1 µM): 0%

CCn1c(-c2cccnc2O)nc2cnccc21 [SB-736715]
%Inh (DAPK2; [1]): 0%
%Inh (DAPK3; [1]): 0%
%Inh (DCAMKL1; [1]): 0%
%Inh (DCAMKL2; [1]): 3%
%Inh (DCAMKL3; [1]): 0%
%Inh (DDR1; [1]): 0%
%Inh (DDR2; [1]): 0%
%Inh (DLK; [1]): 19%
%Inh (DMPK2; [1]): 0%
%Inh (DMPK; [1]): 0%

COc1ccc(Nc2nccc(NCCNC(=O)Nc3ccccc3F)n2)cc1 [GSK1379901]
%Inh (DAPK2; [1]): 0%
%Inh (DAPK3; [1]): 8%
%Inh (DCAMKL1; [1]): 15%
%Inh (DCAMKL2; [1]): 0%
%Inh (DCAMKL3; [1]): 8%
%Inh (DDR1; [1]): 11%
%Inh (DDR2; [1]): 0%
%Inh (DLK; [1]): 0%
%Inh (DMPK2; [1]): 0%
%Inh (DMPK; [1]): 0%

CS(=O)(=O)c1ccc(-c2c(-c3ncn[nH]3)sc(N3CCOCC3)c2C#N)cc1
%Inh (DAPK2; [1]): 0%
%Inh (DAPK3; [1]): 0%
%Inh (DCAMKL1; [1]): 19%
%Inh (DCAMKL2; [1]): 23%
%Inh (DCAMKL3; [1]): 19%
%Inh (DDR1; [1]): 0%
%Inh (DDR2; [1]): 18%
%Inh (DLK; [1]): 53%
%Inh (DMPK2; [1]): 15%
%Inh (DMPK; [1]): 0%

O=C(Nc1ccccc1)Nc1cccc(Oc2ccc3nccn3n2)c1
%Inh (DAPK2; [1]): 0%
%Inh (DAPK3; [1]): 0%
%Inh (DCAMKL1; [1]): 0%
%Inh (DCAMKL2; [1]): 0%
%Inh (DCAMKL3; [1]): 69%
%Inh (DDR1; [1]): 97.8%
%Inh (DDR2; [1]): 1%
%Inh (DLK; [1]): 0%
%Inh (DMPK2; [1]): 0%
%Inh (DMPK; [1]): 4%

CS(=O)(=O)c1ccc(-c2nc3n(c2-c2ccncc2)CCC3)cc1 [SKF-105942]
%Inh (DAPK2; [1]): 0%
%Inh (DAPK3; [1]): 22%
%Inh (DCAMKL1; [1]): 21%
%Inh (DCAMKL2; [1]): 13%
%Inh (DCAMKL3; [1]): 20%
%Inh (DDR1; [1]): 0%
%Inh (DDR2; [1]): 7%
%Inh (DLK; [1]): 0%
%Inh (DMPK2; [1]): 0%
%Inh (DMPK; [1]): 0%

COc1cc2ncn(-c3cc(OCC4CCCO4)c(C(N)=O)s3)c2cc1OC (stereo not drawn) [GSK204607]
%Inh (DAPK2; [1]): 0%
%Inh (DAPK3; [1]): 2%
%Inh (DCAMKL1; [1]): 18%
%Inh (DCAMKL2; [1]): 0%
%Inh (DCAMKL3; [1]): 0%
%Inh (DDR1; [1]): 0%
%Inh (DDR2; [1]): 21%
%Inh (DLK; [1]): 33%
%Inh (DMPK2; [1]): 0%
%Inh (DMPK; [1]): 0%

Fc1cc(Cl)ccc1Nc1ccnc2cc(I)ccc12 [GW551191]
%Inh (DAPK2; [1]): 0%
%Inh (DAPK3; [1]): 9%
%Inh (DCAMKL1; [1]): 15%
%Inh (DCAMKL2; [1]): 0%
%Inh (DCAMKL3; [1]): 0%
%Inh (DDR1; [1]): 33%
%Inh (DDR2; [1]): 8%
%Inh (DLK; [1]): 27%
%Inh (DMPK2; [1]): 8%
%Inh (DMPK; [1]): 21%

COc1ccc(C2=C(Nc3cccc(C(=O)O)c3)C(=O)NC2=O)cc1 [SB-390765]
%Inh (DAPK2; [1]): 5%
%Inh (DAPK3; [1]): 0%
%Inh (DCAMKL1; [1]): 32%
%Inh (DCAMKL2; [1]): 0%
%Inh (DCAMKL3; [1]): 0%
%Inh (DDR1; [1]): 0%
%Inh (DDR2; [1]): 19%
%Inh (DLK; [1]): 0%
%Inh (DMPK2; [1]): 12%
%Inh (DMPK; [1]): 4%

CSc1nn2c(=O)cc(N3CCOCC3)nc2n1Cc1cccc(C(F)(F)F)c1C [GSK2363608]
%Inh (DAPK2; [2]): 9% and 0%
%Inh (DAPK3; [2]): 27% and 0%
%Inh (DCAMKL1; [2]): 10% and 0%
%Inh (DCAMKL2; [1]): 0%
%Inh (DCAMKL3; [2]): 34% and 0%
%Inh (DDR1; [2]): 7% and 4%
%Inh (DDR2; [1]): 0%
%Inh (DLK; [2]): 34% and 0%
%Inh (DMPK2; [2]): 24% and 2%
%Inh (DMPK; [1]): 0%
